We go through eight molecules from PubChem BioAssay (NCI).

This is part of a sample that, as a whole, favours compounds with a hit. Of some 79,000 tested, about 15% had one in any assay. A number with no mark means an inactive call. Calls of active or inactive are those of the source. Cut-off read from the data, not from the text of the source: active = growth inhibition above about 70%; inactive = the rest.

This assay can be described thus: NCI Yeast Anticancer Drug Screen. Data for the mgt1 strain (AID 153). The note with it: S. cerevisiae mgt1 mutant growth inhibition, hits give high values. On the procedure:
Growth inhibition of yeast strains with defined genetic alterations is measured as a screen for potential anti-cancer activity. Selected strains with alterations in DNA damage repair or cell cycle control were exposed to compounds and growth inhibition was measured relative to vehicle treated controls. The strain used in this assay is mgt1

`CC1CN=C(Nc2ccccc2)S1` (stereo not given): the growth inhibition (at 1.2 µM) was -57%; the growth inhibition (at 3.7 µM) was -76%; the growth inhibition (at 11.0 µM) was -54%; the growth inhibition (at 33.0 µM) was -51%; the growth inhibition (at 100.0 µM) is -60%.

On to `C/C(=N\O)c1ccc2ccc3ccccc3c2c1`, for which the growth inhibition reads like this: (at 1.2 µM) 1%; (at 3.7 µM) 0%; (at 11.0 µM) 2%; (at 33.0 µM) 37%; (at 100.0 µM) 94% (active).

On to `COC(=O)C(F)C(Br)C(=O)OC` (stereo not given), for which the growth inhibition reads like this: (at 1.2 µM) 16%; (at 3.7 µM) 82% (active); (at 11.0 µM) 98% (active); (at 33.0 µM) 99% (active); (at 100.0 µM) 99% (active).

Take `C[C@]12CCC3[C@@H](CC[C@@H]4c5nonc5CC[C@]34C)C1CCC2=O` (stereo not given in full): the growth inhibition reads like this: (at 1.2 µM) 20%; (at 3.7 µM) 29%; (at 11.0 µM) 52%; (at 33.0 µM) 84% (active); (at 100.0 µM) 90% (active).

`N#CC(C#N)=Cc1ccc(C#N)cc1`: the growth inhibition was -2% (at 1.2 µM); -2% (at 3.7 µM); 0% (at 11.0 µM); -3% (at 33.0 µM); 1% (at 100.0 µM).

Consider `CCS(=O)(=O)[O][Sn]([CH2]C)([CH2]C)[O]S(=O)(=O)CC`, for which the growth inhibition (at 1.2 µM) is -3%; the growth inhibition (at 3.7 µM) is -1%; the growth inhibition (at 11.0 µM) was 1%; the growth inhibition (at 33.0 µM) is 18%; the growth inhibition (at 100.0 µM) is 61%.

With `CO[C@H](/C(C)=C/C=C/C(C)=C/c1coc(C)n1)[C@H](C)[C@H]1C[C@@H](O)[C@@]2(C)O[C@H]2/C=C/[C@@H](C)[C@@H]2C[C@@H](CC(=O)O2)C[C@H]2O[C@@H]2C(=O)O1`, the growth inhibition (at 1.2 µM) was -4%; the growth inhibition (at 3.7 µM) was -14%; the growth inhibition (at 11.0 µM) was -6%; the growth inhibition (at 33.0 µM) was 24%; the growth inhibition (at 100.0 µM) was 94% (active).

Turning to `Oc1cccc2nc3ccccc3nc12`, the growth inhibition runs as follows: (at 1.2 µM) -22%; (at 3.7 µM) -14%; (at 11.0 µM) 6%; (at 33.0 µM) 20%; (at 100.0 µM) 91% (active).
